# Inconclusive results are not listed. Active and inactive are the calls of the source. Rule as the data show it, unless noted: active = inhibition above about 80%; inactive = the rest.
# Assays:
# [1] = growth inhibition of CRL1545 osteosarcoma cells, cell-based, cisplatin and BGB IC20 combos (AID 1671464); conditions: stronger effect = higher value;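 also: cells exposed to compound for 96 hours before readout; 0% = vehicle DMSO and 100% = high DMSO killing control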
# [2] = growth inhibition of DIPG glioma cells, dose response, cell-based, SU-DIPG-XVII, MIPE5.0, CellTiter-Glo, qHTS (AID 1347060; cut-off not given, nearly all actives have AC50 up to about 26 µM;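 as to AC50: cells exposed to compound for 48 hours before viability readout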); conditions: SU-DIPG-XVII viability, CellTiter-Glo ATP luminescence
# [3] = growth inhibition of DIPG glioma cells, dose response, cell-based, SU-DIPG-XIII, MIPE5.0, CellTiter-Glo, qHTS (AID 1347064; cut-off not given, nearly all actives have AC50 up to about 23 µM;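 as to AC50: cells exposed to compound for 48 hours before the viability read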); conditions: SU-DIPG-XIII viability, CellTiter-Glo ATP luminescence
# [4] = viability loss in pontine glioma line – cell-based, SU-DIPG-XXV, MIPE5.0, CellTiter-Glo, qHTS, dose response (AID 1347065; cut-off not given, nearly all actives have AC50 up to about 26 µM;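 also: cells exposed to compound for 48 hours before ATP readout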); conditions: CellTiter-Glo ATP luminescence
# [5] = JHH-DIPG-1 glioma cell viability, MIPE5.0 library, CellTiter-Glo luminescence, qHTS (AID 1347067; cut-off not given, nearly all actives have AC50 up to about 26 µM;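 also: cells exposed to compound for 48 hours before readout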); conditions: JHH-DIPG-1 glioma viability, CellTiter-Glo ATP luminescence
# [6] = SU-DIPG-XXV glioma cell viability, MIPE5.0 library, qHTS (AID 1347068; cut-off not given, nearly all actives have IC50 up to about 30 µM;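 as to IC50: cells exposed to compound for 48 hours before viability readout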)
# [7] = LFS_MB_P medulloblastoma growth inhibition, cell-based, chromothripsis tumors, cisplatin or BGB combos (AID 1671449); conditions: LFS_MB_P medulloblastoma cells;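 also: cells exposed for 96 hours; 0% = vehicle DMSO and 100% = killing by high DMSO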
# [8] = HDN33 neuroblastoma growth inhibition, cell-based, chromothripsis tumors, cisplatin or BGB combos (AID 1671450); conditions: HDN33 neuroblastoma cells, stronger effect = higher value;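 also: cells exposed to compound for four days; 0% = vehicle DMSO and 100% = cell killing by high DMSO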
# [9] = ICB984 medulloblastoma cell growth inhibition, synergistic combos for chromothripsis tumors, cisplatin or BGB combos (AID 1671451; call rule not given here;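 also: cells exposed for 96 hours before readout; 0% = vehicle DMSO and 100% = killing by high DMSO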); conditions: ICB984 medulloblastoma cells, drug combinations, stronger effect = higher value
# [10] = LFS_MB_1R medulloblastoma cell growth inhibition, synergistic combos for chromothripsis tumors, cisplatin or BGB combos (AID 1671452); conditions: LFS_MB_1R medulloblastoma cells, stronger effect = higher value;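 also: cells exposed for 96 hours before readout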
# [11] = HTB85 osteosarcoma cell growth inhibition, synergistic combos for chromothripsis tumors, BGB or cisplatin IC20 combos (AID 1671453); conditions: HTB85 osteosarcoma cells, drug combinations, stronger effect = higher value;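 also: cells exposed for 96 hours before readout; 0% = vehicle DMSO and 100% = high DMSO killing control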
# [12] = CRL2098 osteosarcoma cell growth inhibition, synergistic combos for chromothripsis tumors, BGB or cisplatin IC20 combos (AID 1671454); conditions: CRL2098 osteosarcoma cells, drug combinations, stronger effect = higher value;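 also: cells exposed for 96 h before readout; 0% = vehicle DMSO and 100% = killing by high DMSO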
# [13] = HD-MB03 medulloblastoma cell growth inhibition, synergistic combos for chromothripsis tumors, BGB or cisplatin IC20 combos (AID 1671455; in the data active = inhibition above about 83%;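 also: 0% = vehicle DMSO and 100% = high DMSO as cytotoxic control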); conditions: HD-MB03 medulloblastoma cells, stronger effect = higher value
# [14] = UWB1.289 ovarian carcinoma cell growth inhibition, synergistic combos for chromothripsis tumors, BGB or cisplatin combos (AID 1671456); conditions: UWB1.289 ovarian carcinoma cells, stronger effect = higher value;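 also: cells exposed to compound for four days; 0% = vehicle DMSO and 100% = killing by high DMSO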
# [15] = MDA-MB-436 breast carcinoma cell growth inhibition, synergistic combos for chromothripsis tumors, BGB or cisplatin combos (AID 1671458; call rule not given here;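 also: cells exposed for 96 hours; 0% = vehicle DMSO and 100% = killing by high DMSO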); conditions: MDA-MB-436 breast carcinoma growth inhibition, drug combinations, stronger effect = higher value
# [16] = growth inhibition of BT084 medulloblastoma cells, cell-based, ICGC_MB145, cisplatin and BGB IC40 combos (AID 1671461); conditions: drug combinations, stronger effect = higher value;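 also: cells exposed to drugs for 96 hours; 0% = vehicle DMSO and 100% = high DMSO full killing control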
# [17] = growth inhibition of RCMB18 medulloblastoma cells, cell-based, cisplatin and BGB IC40 combos (AID 1671462); conditions: stronger effect = higher value;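 also: cells exposed to compound for four days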
# [18] = measured here: with BGB IC20 combination, at 0.5 µM
# [19] = measured here: with cisplatin IC20 combination, at 0.5 µM
# [20] = measured here: combination with BGB IC40, at 0.05 µM
# [21] = measured here: combination with cisplatin, at 0.5 µM
smiles,measurement,setting,value
NC1CCC(N[C@@H]2C[C@H]2c2ccccc2)CC1 (stereo partly drawn),inhibition,[1]; [18],-47.5%
same,inhibition,[1]; [19],-37.3%
same,inhibition,"[1]; single agent, at 0.05 µM",-32.5%
same,inhibition,"[1]; single agent, at 5 µM",-26.5%
COc1ccc(C(=O)C2CCN(CC(=O)N(Cc3nc4c(c(=O)[nH]3)COCC4)CC3CC3)CC2)cc1,outcome,[2],inactive
same,outcome,[3],inactive
same,outcome,[4],inactive
same,outcome,[5],inactive
same,outcome,[6],inactive
same,inhibition,"[7]; at 0.5 µM, stronger effect = higher value",-26.8% (inactive)
same,inhibition,"[7]; measured here: combination with BGB IC20, at 0.005 µM",-22.7%
same,inhibition,"[7]; measured here: combination with BGB IC40, at 0.005 µM",-42.7%
same,inhibition,[7]; [20],-55.1%
same,inhibition,"[7]; measured here: combination with cisplatin, at 0.5 µM, stronger effect = higher value",-22.8%
same,inhibition,"[7]; measured here: combination with cisplatin, at 5 µM, stronger effect = higher value",-44.7%
same,inhibition,"[8]; BGB combo, at 5 µM",-14.7%
same,inhibition,[8]; at 0.5 µM,19.2% (inactive)
same,inhibition,"[8]; cisplatin combo, at 5 µM",9.88%
same,inhibition,[8]; [18],15.5%
same,inhibition,[8]; [19],24.9%
same,inhibition,"[8]; single agent, at 5 µM",15.7%
same,inhibition,"[9]; BGB IC20 combo, at 0.005 µM",-9.62%
same,inhibition,"[9]; BGB IC40 combo, at 0.005 µM",-29.7%
same,inhibition,"[9]; BGB IC40 combo, at 0.05 µM",-4.73%
same,inhibition,[9]; at 0.5 µM,-22.8% (inactive)
same,inhibition,"[9]; cisplatin combo, at 0.05 µM",-10.1%
same,inhibition,"[9]; cisplatin combo, at 0.5 µM",-15%
same,inhibition,"[9]; cisplatin combo, at 5 µM",-26%
same,inhibition,"[9]; measured here: 5 uM single agent, at 5 µM",-16%
same,inhibition,[10]; at 0.5 µM,-33% (inactive)
same,inhibition,[10]; [20],-55.7%
same,inhibition,[10]; [21],-42.4%
same,inhibition,"[10]; measured here: combination with cisplatin, at 5 µM",-67.1%
same,inhibition,[11]; at 0.5 µM,14.2% (inactive)
same,inhibition,"[11]; measured here: with BGB IC20, at 0.5 µM",33.7%
same,inhibition,"[11]; measured here: with BGB IC20, at 5 µM",10.5%
same,inhibition,"[11]; measured here: with cisplatin IC20, at 0.5 µM",-3.3%
same,inhibition,"[11]; measured here: with cisplatin IC20, at 5 µM",4.94%
same,inhibition,"[11]; single agent, at 5 µM",15.4%
same,inhibition,[12]; at 0.5 µM,-25.5% (inactive)
same,inhibition,"[12]; measured here: combination with BGB at IC20, at 0.5 µM",-15.2%
same,inhibition,"[12]; measured here: combination with cisplatin at IC20, at 0.5 µM",-29.9%
same,inhibition,[13]; at 0.5 µM,-6.43% (inactive)
same,inhibition,"[13]; measured here: combo with BGB at IC20, at 0.5 µM",-11.5%
same,inhibition,"[13]; measured here: combo with cisplatin at IC20, at 0.5 µM",-4.57%
same,inhibition,[14]; at 0.5 µM,0.15% (inactive)
same,inhibition,"[14]; measured here: inhibition with BGB combination, at 0.05 µM",-7.89%
same,inhibition,"[14]; measured here: inhibition with cisplatin combination, at 0.05 µM",-13.7%
same,inhibition,[15]; at 0.5 µM,-12.3% (inactive)
same,inhibition,"[15]; measured here: BGB combination, at 0.5 µM",-9.1%
same,inhibition,"[15]; measured here: BGB combination, at 5 µM",-21.6%
same,inhibition,"[15]; measured here: cisplatin combination, at 0.5 µM",-32.8%
same,inhibition,"[15]; measured here: cisplatin combination, at 5 µM",-17.8%
same,inhibition,[16]; at 0.5 µM,-24.2% (inactive)
same,inhibition,"[16]; cisplatin combination, at 0.5 µM",-30.1%
same,inhibition,"[16]; cisplatin combination, at 5 µM",-190%
same,inhibition,"[16]; measured here: BGB IC40 combination 0.05 uM, at 0.05 µM",-40%
same,inhibition,"[16]; single agent, at 5 µM",-16.6%
same,inhibition,[17]; at 0.5 µM,-19.3% (inactive)
same,inhibition,"[17]; cisplatin combo, at 5 µM",-12.1%
same,inhibition,"[17]; measured here: BGB IC40 combination, at 0.05 µM",-3.95%
same,inhibition,[17]; [21],-13.9%
same,inhibition,"[17]; single agent, at 5 µM",8.88%
same,inhibition,[1]; at 0.5 µM,9.43% (inactive)
same,inhibition,[1]; [18],5.59%
same,inhibition,[1]; [19],9.92%
same,inhibition,"[1]; single agent, at 0.05 µM",-39.6%
same,inhibition,"[1]; single agent, at 5 µM",-10.3%
c1ccc2c(-c3cnn4cc(-c5ccc(N6CCNCC6)cc5)cnc34)ccnc2c1,AC50,[2],3.32 µM (active)
same,AC50,[3],5.25 µM (active)
same,AC50,[4],2.63 µM (active)
same,AC50,[5],2.63 µM (active)
same,IC50,[6],5.9 µM (active)
